# Reference: PubChem BioAssay AID1159577 (Broad Institute, 2015)
# In all, about 1,300 compounds went through this assay and about 240 (18%) were called active. About 8% were inconclusive and are not listed. How the calls were made is not given here. Not all results are given here. Where a call stands in place of a potency, no number is given. Potency and affinity values are given separately.
# Assay: toxicity to human hepatoma HepG2 cells – cell-based, cherry-picked samples, cytotoxicity control, dose response (AID 1159577)
# Conditions: HepG2 cytotoxicity counterscreen, plate reader; series mostly up to 19.5 µM
row,SMILES,outcome
1,C[C@@H]1CN([C@@H](C)CO)S(=O)(=O)c2ccc(C#Cc3ccncc3)cc2O[C@H]1CN(C)S(=O)(=O)c1ccc(F)cc1,inactive
2,OC[C@H]1CC[C@@H]2O[C@H](CCc3ccc(C#CCc4ccccc4)cc3)[C@@H](n3cc(-c4ccccc4)nn3)C[C@@H]2O1,inactive
3,O=C(C1CCCC1)N1CC[C@@H]2[C@H]1c1cc(C3=CCCCC3)ccc1N[C@@H]2CO,inactive
4,Cc1ccc(S(=O)(=O)N(C)C[C@@H]2OCc3ccccc3-c3c(n(C)c4ccccc34)C(=O)N([C@@H](C)CO)C[C@@H]2C)cc1,inactive
5,CCCc1cn([C@H]2C[C@@H]3O[C@H](CO)CC[C@@H]3O[C@@H]2CCc2ccc(-c3ccc(OC)cc3)cc2)nn1,inactive
6,CCCc1cn([C@H]2C[C@@H]3O[C@@H](CO)CC[C@@H]3O[C@@H]2CCc2ccc(-c3ccc(OC)cc3)cc2)nn1,inactive
7,COc1ccc(S(=O)(=O)N[C@@H]2CC[C@H](CCn3cc(-c4ccccc4F)nn3)O[C@@H]2CO)cc1,inactive
8,COc1cccc(-c2cn(CC[C@@H]3CC[C@H](NS(=O)(=O)c4ccccc4Cl)[C@H](CO)O3)nn2)c1,inactive
9,CCC(=O)N1C[C@H](C)[C@H](OC)CN(C)C(=O)c2cc(NC(=O)Nc3cccc(F)c3)ccc2OC[C@@H]1C,inactive
10,O=C(Nc1cccc(F)c1)N[C@@H]1CC[C@H](CCNS(=O)(=O)c2cccc(Cl)c2)O[C@H]1CO,inactive
11,C[C@H]1CN([C@@H](C)CO)C(=O)c2c(c3ccccc3n2C)-c2ccccc2CO[C@H]1CN(C)S(=O)(=O)c1ccccc1C#N,inactive
12,COc1ccc(C#Cc2ccc3c(c2)[C@@H]2[C@@H](CCN2C(=O)C2CCC2)[C@H](CO)N3)cc1,inactive
13,CN1CCCCN2[C@@H](CO)[C@@H](c3ccc(-c4cccnc4)cc3)[C@@H]2C1,inactive
14,O=C(Nc1ccccc1F)N1CCCCN2[C@@H](CO)[C@H](c3ccc(C#Cc4cccnc4)cc3)[C@@H]2C1,inactive
15,O=C(Nc1ccccc1F)N1CCCCN2[C@H](CO)[C@H](c3ccc(C#Cc4cccnc4)cc3)[C@@H]2C1,inactive
16,COCC(=O)Nc1ccc2c(c1)C(=O)N(C)C[C@@H](OC)[C@H](C)CN(CC1CCCCC1)[C@@H](C)CO2,inactive
17,CCCN1C[C@H](C)[C@@H](OC)CN(C)C(=O)c2cc(NC(=O)Nc3cccc(F)c3)ccc2OC[C@H]1C,inactive
18,CCC(=O)N[C@H]1C=C[C@H](CC(=O)NCC2CCCCC2)O[C@@H]1CO,inactive
19,CCC(=O)N1CCC2(CC1)CN(Cc1ccc3c(c1)OCO3)[C@@H](CO)c1c2c2ccc(OC)cc2n1C,inactive
20,COc1ccc2c3c([nH]c2c1)[C@H](CO)N(Cc1cccc(F)c1)CC31CCN(Cc2ccccn2)CC1,inactive
21,CCCC(=O)Nc1ccc2c(c1)OC[C@@H](C)N(Cc1cc(-c3ccccc3)on1)C[C@@H](C)[C@H](OC)CN(C)C2=O,inactive
22,CCCC(=O)N1CC2(C1)CN(S(=O)(=O)c1ccc(C)cc1)[C@@H](CO)c1[nH]c3cc(OC)ccc3c12,inactive
23,COc1cccc(-c2ccc([C@H]3[C@H](CO)N4CCCCN(CC5CC5)C[C@@H]34)cc2)c1,inactive

row,SMILES,outcome
1,COc1cccc(S(=O)(=O)N(C)C[C@@H]2OCc3ccccc3-c3c(n(C)c4ccccc34)C(=O)N([C@H](C)CO)C[C@@H]2C)c1,inactive
2,COc1ccc2c3c(n(C)c2c1)[C@H](CO)N(C(=O)Nc1ccc(F)cc1)CC31CCN(C(=O)c2cccnc2)CC1,inactive
3,CCCC(=O)Nc1ccc2c(c1)OC[C@@H](C)N(Cc1ccc(F)cc1)C[C@@H](C)[C@H](OC)CN(C)C2=O,inactive
4,CC=Cc1ccc2n(c1=O)C[C@H]1[C@H](CO)[C@@H](C(=O)N3CCC(Cc4ccccc4)CC3)N(CCC)[C@@H]21 (mixture of isomers),inactive
5,C[C@H](CO)N1C[C@H](C)[C@H](CN(C)S(=O)(=O)c2ccc(F)cc2)OCc2ccccc2-c2c(n(C)c3ccccc23)C1=O,inactive
6,Cc1ccc(-c2ccccc2[C@H]2[C@@H](C#N)N(C(=O)c3cccc(F)c3)[C@H]2CO)cc1,inactive
7,C[C@H]1CN([C@@H](C)CO)C(=O)c2c(c3ccccc3n2C)-c2ccccc2CO[C@@H]1CN(C)S(=O)(=O)c1cccc(F)c1,inactive
8,C[C@H](CO)N1C[C@H](C)[C@H](CN(C)CC2CC2)Oc2ccc(NC(=O)Nc3ccccc3)cc2CC1=O,inactive
9,C[C@H]1CN([C@@H](C)CO)C(=O)Cc2cc(NC(=O)Nc3ccc(C(F)(F)F)cc3)ccc2O[C@@H]1CN(C)C(=O)Nc1ccc2c(c1)OCO2,inactive
10,C[C@H](CO)N1C[C@H](C)[C@@H](CN(C)C(=O)Nc2ccc3c(c2)OCO3)Oc2ccc(NC(=O)Nc3ccc(C(F)(F)F)cc3)cc2CC1=O,inactive
11,C[C@H](CO)N1C[C@H](C)[C@@H](CN(C)C(=O)Nc2ccc(F)cc2)Oc2ccc(NC(=O)Nc3ccc(C(F)(F)F)cc3)cc2CC1=O,inactive
12,COc1ccc(NC(=O)N(C)C[C@H]2Oc3ccc(NC(=O)Nc4ccc(C(F)(F)F)cc4)cc3CC(=O)N([C@H](C)CO)C[C@@H]2C)cc1,inactive
13,C[C@@H]1CN([C@@H](C)CO)C(=O)Cc2cc(NC(=O)Nc3ccccc3)ccc2O[C@H]1CN(C)CC1CC1,inactive
14,O=C(c1cccc(F)c1)N1CC(=O)N2[C@H](C1)[C@@H](c1ccc(-c3cccnc3)cc1)[C@@H]2CO,inactive
15,COCC(=O)N1CCC2(CC1)CN(Cc1cccc(OC)c1)[C@@H](CO)c1[nH]c3cc(OC)ccc3c12,inactive
16,C[C@@H]1CN([C@@H](C)CO)C(=O)c2cccc(NC(=O)c3nc4ccccc4s3)c2O[C@@H]1CN(C)C(=O)Nc1cccc2ccccc12,inactive
17,Cc1ccc(-c2ccc3c(c2)O[C@@H](CN(C)C(=O)C2CCCCC2)[C@H](C)CN([C@H](C)CO)S3(=O)=O)cc1,inactive
18,N#Cc1cccc(-c2ccc3c(c2)[C@H]2[C@H](CCN2C(=O)c2ccncc2)[C@H](CO)N3)c1,inactive
19,COc1cccc(CN2CC3(CN(Cc4ccccn4)C3)c3c([nH]c4cc(OC)ccc34)[C@@H]2CO)c1,inactive
20,COc1cccc(CN2CC3(CN(Cc4ccccn4)C3)c3c([nH]c4cc(OC)ccc34)[C@H]2CO)c1,inactive
21,COc1ccc2c3c(n(C)c2c1)[C@@H](CO)NCC31CCN(Cc2ccc(-c3ccccn3)cc2)CC1,inactive
22,COc1ccc2c3c(n(C)c2c1)[C@H](CO)N(C(=O)Nc1ccc(F)cc1)CC31CCN(Cc2ccccn2)CC1,inactive
